G9a block – blocks human histone lysine methyltransferase G9a; hit rate 8.8% among 350,000; G9a H3K9 monomethylation, AlphaScreen, 2 h; Q96KQ7; Potency, µM (highest dose often 102 µM), inactives show top-dose activity, negative = inhibition, actives largely listed as inhibitors; note: % is set by controls: 0 for no effect and ±100 for the full control effect; nearly all actives have a fitted effect of over 75% in size
Target sequence (Q96KQ7 913-1193 limits assumed): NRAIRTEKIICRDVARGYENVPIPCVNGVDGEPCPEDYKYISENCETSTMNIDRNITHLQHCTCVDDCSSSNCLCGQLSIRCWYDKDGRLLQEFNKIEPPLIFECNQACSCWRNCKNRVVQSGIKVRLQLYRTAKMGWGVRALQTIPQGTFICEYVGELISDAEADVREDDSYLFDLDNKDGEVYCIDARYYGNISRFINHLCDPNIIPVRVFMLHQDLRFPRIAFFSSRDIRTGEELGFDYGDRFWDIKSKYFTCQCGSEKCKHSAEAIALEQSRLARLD
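G9a (20 nM) was preincubated 15 min with compound, then reacted 2 h at room temperature with 500 nM biotin-H3K9 peptide and 20 µM SAM. Monomethyl-H3K9 detected by AlphaScreen using anti-H3K9me1 antibody.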
JMJD2A Tudor inh – blocks the human JMJD2A Tudor domain; Potency, µM (doses to about 114 µM), without a hit: top-dose activity change, negative = inhibition, usual class: inhibitors; hit rate 4.4% among 390,000; O75164; AID 504339; AlphaScreen JMJD2A-Tudor / H3K4me3 peptide binding; note: % is set by controls: 0 for no effect and ±100 for the full control effect; nearly all actives have a fitted effect of over 50% in size
Sfp PPTase inh – Sfp phosphopantetheinyl transferase inhibition; Q9F4F7; Biochemical Sfp PPTase activity, qHTS; Potency, µM, for inactives: largest response in the series, negative = inhibition, most hits filed as inhibitors; hit rate 3.5% among 310,000;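 note: the enzyme is Sfp with the accession as filed and its product quenches rhodamine fluorescence; 0% = enzyme reaction without inhibitor and -100% = no enzyme wells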
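Reaction rates are the 30-min fluorescence difference (ex 525, em 598 nm) in wells containing 15 nM Sfp, 5 uM rhodamine-CoA and 12.5 uM BHQ-2-YbbR at pH 7.6 with 10 mM MgCl2.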
HP1b chromo inh – inhibitors of HP1-beta chromodomain binding to methylated histone tails; P83916; AlphaScreen HP1-beta / biotin-H3K9me3 peptide binding; Potency, µM (highest dose often 114 µM), for inactives: at the highest dose activity change, negative = inhibition, most hits filed as inhibitors; hit rate 0.56% among 390,000; note: nearly all actives have a fitted effect of over 70% in size
Target sequence (P83916 whole entry, looked up): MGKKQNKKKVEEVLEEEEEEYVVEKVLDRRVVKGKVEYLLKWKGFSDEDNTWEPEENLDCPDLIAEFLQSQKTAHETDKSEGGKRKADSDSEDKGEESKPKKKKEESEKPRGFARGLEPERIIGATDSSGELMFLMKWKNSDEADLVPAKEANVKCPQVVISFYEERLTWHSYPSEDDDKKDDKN
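Compound inhibition of the preformed complex between 50 nM HP1-beta and 50 nM biotinylated H3K9me3 peptide was read by AlphaScreen. Buffer was PBS pH 7.4 with 0.01% Tween-20. Incubations ran 30 min at room temperature, with 10 ug/mL donor/acceptor beads.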
BAZ2B block – inhibitors of human BAZ2B bromodomain | AlphaScreen BAZ2B-H3K14Ac peptide displacement | Potency, µM (titrated, usually from 114 µM), without a hit: at the highest dose activity change, negative = inhibition, hits mostly inhibitors | hit rate 4.4% among 360,000 | AID 504333; note: % is set by controls: 0 for no effect and ±100 for the full control effect; nearly all actives have a fitted effect of over 60% in size
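Inhibition is scored as reduced AlphaScreen emission. The BAZ2B/b-H3(5-23)K14Ac complex (50 nM each) in PBS pH 7.4, 0.01% Tween-20 meets compound (up to 110 uM) for 30 min at RT before bead addition.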
* hit, by the source's call; [ ] = dose if it differs, or a comment. Most compounds without a hit are left out; they make up all but 12% or so of the library. Calls come from the whole dose curve; as a rule, active = well fitted curve in the direction sought with a large enough effect; inconclusive = small, poorly fitted or top-dose-only effect, or another doubt; inactive = no such curve, though single readings can be large; an effect the other way counts as inactive or inconclusive. Potency is the fitted concentration of half-maximal effect.

How did Cc1oc(C)c2c(=O)ccc3c(c12)OC(N)=C(C#N)C3c1ccccc1 (configuration not stated) do in these assays?
G9a block: 8.91µM*; JMJD2A Tudor inh: -34.7%; Sfp PPTase inh: -35.1%; HP1b chromo inh: -23.1%; BAZ2B block: inconclusive

What do the screens show for `NC(=O)C1CCN(c2nc(-c3ccccc3F)cs2)CC1`?
G9a block: 1.3%[12.7 µM]; JMJD2A Tudor inh: -30.0%; HP1b chromo inh: 11.9%; BAZ2B block: inconclusive

How did O=C(NC(=S)Nc1cc([N+](=O)[O-])ccc1O)c1ccc2c(c1)OCO2 do in these assays?
G9a block: inconclusive; JMJD2A Tudor inh: -33.6%; Sfp PPTase inh: -29.8%; HP1b chromo inh: inconclusive; BAZ2B block: inconclusive

What do the screens show for `Cc1ccc(NC(=S)N/N=C/c2cccn2Cc2ccccc2F)cc1`?
G9a block: inconclusive; JMJD2A Tudor inh: inconclusive; Sfp PPTase inh: -6.9%; HP1b chromo inh: 25.6%; BAZ2B block: 28.2µM*

Results for COc1ccc(C2CC(=O)N(Cc3cccc(C)c3)c3c2c(C)nn3-c2nc(C)cc(C)n2)c(OC)c1 (configuration not stated) ?
G9a block: -26.5%[59 µM]; JMJD2A Tudor inh: -12.6%; HP1b chromo inh: 39.0%; BAZ2B block: -35.7%

How did Cc1nc(N)sc1-c1csc(Nc2cccc(O)c2)n1 do in these assays?
G9a block: 44.7µM*; JMJD2A Tudor inh: inconclusive; Sfp PPTase inh: -21.0%; HP1b chromo inh: inconclusive; BAZ2B block: 56.2µM*

Results for COc1cccc(N2CCN(Cc3ncc(-c4ccccc4)o3)CC2)c1 ?
G9a block: inconclusive; JMJD2A Tudor inh: -33.5%; Sfp PPTase inh: 8.0%; HP1b chromo inh: -18.8%; BAZ2B block: -37.6%

What do the screens show for `CCOC(=O)c1[nH]c(C)c(CCC(=O)NCc2ccc(N(C)C)cc2)c1C`?
G9a block: inconclusive; JMJD2A Tudor inh: inconclusive; HP1b chromo inh: 29.3%[57 µM]; BAZ2B block: -21.1%

What do the screens show for `COc1ccc(C2NN=C(c3ccc(C)cc3)S2)cc1OC` (configuration not stated)?
G9a block: 12.6µM*; JMJD2A Tudor inh: -4.2%; Sfp PPTase inh: inconclusive; HP1b chromo inh: 23.4%; BAZ2B block: -4.7%

Results for Clc1ccccc1-c1nnc2sc(-c3ccco3)nn12 ?
G9a block: inconclusive; JMJD2A Tudor inh: -26.1%; Sfp PPTase inh: -0.8%; HP1b chromo inh: -5.6%; BAZ2B block: -19.6%

Results for COc1ccc2[nH]c(C(=O)NCCN3CCCCC3)cc2c1 ?
G9a block: 56.2µM*; JMJD2A Tudor inh: -34.1%; Sfp PPTase inh: -2.1%; HP1b chromo inh: 15.4%; BAZ2B block: -15.3%

How did CC(C)(C)c1ccc(CSc2nnc(-c3ccccn3)n2Cc2ccco2)cc1 do in these assays?
G9a block: -5.0%[12.7 µM]; JMJD2A Tudor inh: -23.3%; Sfp PPTase inh: 31.6µM*; HP1b chromo inh: 21.3%; BAZ2B block: inconclusive

What do the screens show for `CN1/C(=C\C(=S)NC(=O)c2ccccc2Cl)C(C)(C)c2ccccc21`?
G9a block: 35.5µM*; JMJD2A Tudor inh: 25.1µM*; Sfp PPTase inh: inconclusive; HP1b chromo inh: 25.1µM*; BAZ2B block: 11.2µM*

What do the screens show for `O=C(Nc1nc2ccc(S(=O)(=O)N3CCCC3)cc2s1)c1ccc(F)cc1`?
G9a block: -5.9%[59 µM]; JMJD2A Tudor inh: -2.1%; HP1b chromo inh: 46.0%; BAZ2B block: 3.2%

How did COc1ccc(-c2cc(C)no2)cc1S(=O)(=O)N1CC(=O)Nc2ccccc21 do in these assays?
G9a block: 50.1µM*; JMJD2A Tudor inh: -13.0%; Sfp PPTase inh: 3.9%; HP1b chromo inh: 17.7%; BAZ2B block: -31.4%

What do the screens show for `CCCCNC(=O)c1ccc2nc(-c3cccs3)c(-c3cccs3)nc2c1`?
JMJD2A Tudor inh: -0.8%[57.1 µM]; HP1b chromo inh: 13.6%[57 µM]

How did Cc1ccc(OCCCCN(C)Cc2ccccc2)c(Br)c1 do in these assays?
G9a block: 11.2µM*; JMJD2A Tudor inh: inconclusive; Sfp PPTase inh: -1.6%; HP1b chromo inh: inconclusive; BAZ2B block: -37.1%

What do the screens show for `CN(C1=C(NC(=O)c2ccccc2)C(=O)c2ccccc2C1=O)C1CCS(=O)(=O)C1` (configuration not stated)?
G9a block: inconclusive; JMJD2A Tudor inh: inconclusive; Sfp PPTase inh: 20µM*; HP1b chromo inh: -14.5%; BAZ2B block: 50.1µM*

Results for CCOC(=O)c1c(C)oc2c1c1c(c3ccccc32)OCN(Cc2ccccn2)C1 ?
G9a block: 12.3%[0.501 µM]; JMJD2A Tudor inh: inconclusive; Sfp PPTase inh: inconclusive; HP1b chromo inh: -8.0%; BAZ2B block: 44.7µM*

Screening results as filed in PubChem.
